HCMV antiviral: blocks human cytomegalovirus replication; HFF cells, HCMV-luciferase reporter, 72 h; stronger effect = lower value; activity change, negative = inhibition, % at 57.5 µM; actives 4.5% (n = 410,000); AID 1259415; in the data active means activity change below about -60%; inconclusive means no clear call, values can overlap the other calls; inactive means above about -39%
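Cell-based, HFFs, 1000 cells/well, 16 h 37C; cpds in DMSO + HCMV-luc, MOI 1 PFU/cell; 72 h 37C; OneGlo luminescence after 5 min RT; norm. to buffer vs Salinomycin 10uM.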
Marburg entry inh: blocks Marburg virus binding to or entry into cells. Potency, µM (highest dose often 37.8 µM), for inactives: top-dose activity change, negative = inhibition, usual class: inhibitors. actives 1.8% (n = 300,000). Marburg virus pseudotyped entry inhibition, cell reporter; calls by dose curve; tested in HEK293 cells; further: potency means the concentration at half of the fitted maximal effect
Pf growth 48h: inhibits P. falciparum growth in the first generation, 48 h; P. falciparum luciferase growth in erythrocytes, 48 h; Potency, µM (highest dose often 28.7 µM), for inactives: top-dose activity change, negative = inhibition, most hits filed as inhibitors; actives 5.9% (n = 310,000); AID 504832; further: potency means the concentration at half of the fitted maximal effect
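Compounds are pin-transferred into medium, infected erythrocytes (2% hematocrit, 0.1% parasitemia final) are added, and plates sit one parasite generation at 37 C in 5% CO2. Detection reagent is then added and luminescence measured.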
Pf growth 96h: inhibits malaria parasite growth, 96 h; P. falciparum luciferase reporter growth, 96 h; actives 6.9% (n = 320,000); Potency, µM (highest dose often 28.7 µM), inactives show at the highest dose activity change, negative = inhibition, hits mostly inhibitors; further: potency means the concentration at half of the fitted maximal effect
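Readout is luminescence from an integrated firefly luciferase in P. falciparum. Red cells, 2% hematocrit and 0.05% parasitemia final, were cultured with compound through two parasite generations (96 hours) at 37 C, 5% CO2.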
Lassa entry inh: inhibitors of Lassa virus binding or cell entry; Potency, µM (titrated, usually from 37.9 µM), for inactives: at the top dose activity change, negative = inhibition, actives largely listed as inhibitors; Lassa virus pseudotype entry inhibition, cell reporter; actives 1.2% (n = 300,000); AID 540256; calls by dose curve; tested in HEK293 cells; further: potency means the concentration at half of the fitted maximal effect; nearly all actives have a fitted effect of over 50% in size
HCV inhibitor: inhibitors of hepatitis C virus infection; Huh7.5.1 HCVcc-Cre infection, luciferase reporter, 44 h; Potency, µM (titrated, usually from 41.8 µM), for the others: top-dose activity change, negative = inhibition, actives largely listed as inhibitors; actives 3.4% (n = 340,000); AID 651820; further: potency means the concentration at half of the fitted maximal effect
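Cells (1,000/well) were plated 4 h before compound, then infected with HCVcc-Cre virus (~0.5 moi). After 44 h further culture, infection was read as luciferase luminescence following a 15 min substrate incubation at room temperature.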
Starred values were filed as active, the others as inactive; ? = inconclusive; . = not tested or not shown; [ ] = dose if it differs, or a comment. This is a sample that favours compounds with a hit; in the whole collection about 14% have one here. Unless noted, the call rests on the fitted dose curve; in most records, active means well fitted inhibition curve with a large enough effect; inconclusive means small, poorly fitted or top-dose-only effect, or another doubt; inactive means no such curve, though single readings can be large or run the other way. On the % scale 0 is the no-effect control and ±100 the full control effect.

SMILES | HCMV antiviral | Marburg entry inh | Pf growth 48h | Pf growth 96h | Lassa entry inh | HCV inhibitor
COc1ccccc1N1CCN(C2CCN(C(=O)c3cccc(F)c3)CC2)CC1 | 12 | 12% | -15% | 13µM* | -14% | -4%
COCCNCCCCOc1ccc(Br)cc1C | -9 | ? | -22% | ? | ? | 10µM*
Cc1ccc(C2=CC(=O)C[C@H](c3ccc4c(c3)OCO4)C2)cc1 | -38 | . | ? | ? | . | -29%
COc1cccc(CNC(=O)Cn2c(=O)oc3cc(S(=O)(=O)N4CCCCCC4)ccc32)c1 | 0 | . | . | . | -15%[46.1 µM] | .
CCc1ccc(/C=N/NC(=O)c2cc(C3CC3)nc3ccc(Br)cc23)s1 | -63* | ? | . | ? | ? | 22µM*
O=C(CSc1nnc(CNc2ccc(F)cc2)n1Cc1ccccc1)NCc1ccco1 | 6 | 10% | ? | ? | 1% | -17%
CCOc1ccc(CCNC(=O)C2CCN(c3nn4c(=O)cc(C)nc4s3)CC2)cc1 | 45 | -1% | 10µM* | 59% | -1% | 15%
C=C1C(=O)c2sccc2C(c2ccc(OC)c(OC)c2)C1COC(C)=O (stereo not drawn) | -102* | 0.89µM* | . | . | 7.9µM* | 1.4µM*
CC1=CC[C@@H](COc2ccccc2)O[C@@]2(C1)C(=O)N(Cc1ccc(Br)cc1)c1cccc(Br)c12 | . | 46%[14.2 µM] | . | . | . | .
COC(=O)c1ccc(-c2ccc(CNCC(O)c3ccccc3)o2)cc1 (stereo not drawn) | -5 | ? | 2.6µM* | 12µM* | -16% | 13%
CCOc1ccc(-c2cc3c(=O)n(Cc4nc(-c5cccc(OC)c5OC)oc4C)ccn3n2)cc1Cl | -5 | 2%[46.1 µM] | . | . | 0%[46.1 µM] | .
COc1ccc(-c2cc(C#N)nc(NN)n2)cc1 | -11 | ? | ? | 2.9µM* | ? | -13%
CCc1cc[n+](C2=C([O-])c3ccccc3C(=O)/C2=N\S(=O)(=O)c2cccs2)cc1 | ? | 7.1µM* | 4.1µM* | ? | 18µM* | 5µM*
COc1ccccc1C1Nc2ccccc2-n2c(-c3ccccc3)c3c(=O)n(C)c(=O)n(C)c3c21 (stereo not drawn) | -96* | ? | . | . | ? | .
CCOC(=O)C1=C[C@@H](C(C)(C)C)N(S(=O)(=O)c2ccc(C)cc2)[C@H]1c1cccc(Cl)c1 | -88* | . | . | . | . | .
Cc1cccc2cc3c(N)c(C#N)sc3nc12 | -63* | ? | ? | . | -18% | ?
CC1CCN(C(=S)c2cn(Cc3ccccc3F)c3ccccc23)CC1 | -19 | ? | 7.4µM* | 13µM* | ? | ?
COC(=O)C[C@@H]1CC[C@@H](NS(=O)(=O)c2cccc(OC)c2)[C@@H](CO)O1 | 11 | . | . | . | . | .
COc1ccc(C(=O)/C=C/c2cn(CC(O)CN3CCc4ccccc43)c3ccccc23)cc1OC (stereo not drawn) | -64* | ? | . | . | ? | .
COc1ccc(Cl)cc1C(Nc1cccnc1)c1ccc2cccnc2c1O (stereo not drawn) | -7 | 11µM* | 5.2µM* | ? | ? | 8.9µM*
NC(=S)n1[nH]c(-c2ccc([N+](=O)[O-])cc2)c(N=Nc2ccccc2[N+](=O)[O-])c1=O | -39 | . | 2% | 29% | . | -4%
COc1ccccc1OCc1nc2ccccc2[nH]1 | 33 | -4% | 164% | . | 12% | -10%
Cc1cccc(NC(=O)CN2C(=O)CSc3ccc(S(=O)(=O)N4CCCC4)cc32)c1C | -38 | . | . | . | 16%[46.1 µM] | .
COC(=O)c1ccc(/C=N/Nc2nc(C)c(C)s2)cc1 | 103 | ? | 48% | ? | ? | -13%
Cc1cc(-c2ccc(C(C)C)c(S(=O)(=O)Nc3ccccn3)c2)on1 | -3 | . | 64% | 15% | . | -22%
SMILES | HCMV antiviral | Marburg entry inh | Pf growth 48h | Pf growth 96h | Lassa entry inh | HCV inhibitor
CCC(=O)N1CCc2cc(Br)cc(S(=O)(=O)CCC(=O)Nc3ccc(CC)cc3)c21 | -2 | -7%[46.1 µM] | . | . | 5%[46.1 µM] | .
CCCCNC(=O)c1ccc(N2CCOCC2)c(NS(=O)(=O)c2ccc(OC)cc2)c1 | 35 | -15% | 7.4µM* | 49% | -13% | 3%
Cn1cc(/C=C/C(=O)N2CCCC(C(=O)c3ccc(C(C)(C)C)cc3)C2)cn1 (stereo not drawn) | 3 | 11%[46.1 µM] | -19% | 20% | 5%[46.1 µM] | -2%
COc1cc(C2CC(=O)N(c3ccccc3)C3=C2C(=O)OC3)cc(OC)c1OC (stereo not drawn) | -6 | 1%[46.1 µM] | . | . | 10%[46.1 µM] | .
O=C(NCc1ccc2c(c1)OCO2)c1ccc(CS(=O)Cc2ccc(Cl)cc2)o1 (stereo not drawn) | -30 | 0%[46.1 µM] | 10% | ? | ? | 11µM*
O=C(CCN1C(=O)/C(=C\c2ccccc2)SC1=S)N1CCCCC1 | -68* | 3%[46.1 µM] | -17% | ? | 0% | 6%
O=C1NC(=O)/C(=C/c2ccc(-c3ccc(F)cc3O)o2)S1 | . | 6% | . | . | 1% | .
Cn1cc(S(=O)(=O)N2CCCC2)cc1C(=O)Nc1ccc(C(F)(F)F)cc1 | ? | . | . | . | -15%[46.1 µM] | .
COc1ccc(Cl)cc1-c1cc(C(=O)NCc2ccc(C(F)(F)F)cc2)[nH]n1 | -18 | . | . | . | . | .
CC(OC(=O)CNC(=O)c1sc2ccccc2c1Cl)c1ccccc1 (stereo not drawn) | 0 | . | -11% | 12% | . | -5%
O=C(CN1C(=O)C(=O)N(C2CCCC2)C1=O)NCCc1ccc(Cl)cc1Cl | 0 | . | 22% | 14% | . | 12%
COc1cccc(-c2nn(C)c3sc(C(=O)NCCc4ccc(Cl)cc4)cc23)c1 | ? | -33%[46.1 µM] | . | . | -21%[46.1 µM] | .
O=C(/C=C/c1ccccc1Cl)Nc1ccccc1 | 131 | 10µM* | 228% | 73% | ? | ?

Bioassay records from PubChem BioAssay.
